The whole screen tested about 39,000 compounds, of which about 1,500 (3.8%) were called active. This excerpt belongs to a sample that is enriched for actives.
test system: HSkMC (human skeletal muscle cells); test: cytotoxicity call (relative viability < 0.9); conditions: 10 µM

Compound | cytotoxicity call
COc1ccc2c3c(n(c2c1)C)[C@@H](CO)N(C[C@]13CCN(CC1)C(=O)c1ccccc1)C(=O)Nc1ccccc1F | inactive
O=C(O)c1ccoc1 | inactive
C[C@@H]1CN([C@H](C)CO)C(=O)c2cccc(NC(=O)CCCCCC(=O)Nc3ccccc3N)c2O[C@H]1CN(C)CC1CCCCC1 | inactive
COc1ccc(S(=O)(=O)Nc2ccc3c(c2)CC(=O)N([C@H](C)CO)C[C@H](C)[C@@H](CN(C)Cc2ccc(Cl)c(Cl)c2)O3)cc1 | inactive
C[C@H](CO)N1C[C@H](C)[C@H](CN(C)C(=O)Nc2ccc(C(F)(F)F)cc2)OCCCC[C@H](C)Oc2ccc(NC(=O)Nc3ccc(C(F)(F)F)cc3)cc2C1=O | active
C[C@H]1CN([C@@H](C)CO)C(=O)c2cc(NS(=O)(=O)c3ccc(F)cc3)ccc2O[C@H]1CN(C)Cc1ccncc1 | inactive
O=C(NCCO)c1cc2ccccc2oc1=O | inactive
C[C@@H]1CN([C@H](C)CO)C(=O)c2cccc(NS(=O)(=O)c3ccc(F)cc3)c2O[C@H]1CN(C)C(=O)Nc1ccc(C(F)(F)F)cc1 | inactive
C[C@@H]1CN([C@@H](C)CO)C(=O)Cc2cc(NC(=O)Nc3ccc(C(F)(F)F)cc3)ccc2O[C@@H]1CN(C)Cc1ccc(Cl)c(Cl)c1 | active
CC(C)CC#Cc1ccc2c(c1)O[C@H](CN(C)S(=O)(=O)c1cccc(F)c1)[C@H](C)CN([C@@H](C)CO)S2(=O)=O | inactive
NCCNc1cccc2ccccc12 | inactive
NNC(=O)CCc1ccccc1 | inactive
C[C@H]1CN([C@@H](C)CO)C(=O)c2cc(NC(=O)NC3CCCCC3)ccc2O[C@H]1CN(C)Cc1ccc(C(=O)Nc2ccccc2N)cc1 | inactive
CC1(C)CNCC(=O)NC1 | inactive
COc1ccc(S(=O)(=O)Nc2ccc3c(c2)C(=O)N([C@H](C)CO)C[C@H](C)[C@H](CN(C)C(=O)Nc2ccc(F)cc2)OCCCC[C@H](C)O3)cc1 | inactive
CC(C)NC(=O)Nc1ccc2c(c1)C(=O)N([C@H](C)CO)C[C@H](C)[C@@H](CN(C)S(=O)(=O)c1ccc(F)cc1)O2 | inactive
COc1cccc(NC(=O)N2C[C@H](O)COC[C@@H]3O[C@@H](CC(=O)NC4Cc5ccccc5C4)CC[C@H]32)c1 | inactive
C[C@H]1CN([C@@H](C)CO)C(=O)c2cc(NS(=O)(=O)c3ccc(F)cc3)ccc2O[C@H]1CN(C)S(=O)(=O)c1cccs1 | inactive
C[C@@H]1CCCCO[C@H](CN(C)C(=O)Nc2cccc3ccccc23)[C@@H](C)CN([C@@H](C)CO)C(=O)c2cc(NS(=O)(=O)c3cn(C)cn3)ccc2O1 | inactive
COc1ccc(NC(=O)Nc2ccc3c(c2)C(=O)N([C@H](C)CO)C[C@H](C)[C@H](CN(C)Cc2ccc(C(=O)Nc4ccccc4N)cc2)OCCCC[C@@H](C)O3)cc1 | inactive

Compound | cytotoxicity call
O=C(NCC(F)(F)F)[C@@H]1[C@@H](CO)[C@@H]2Cn3c(cccc3=O)[C@H]1N2C(=O)C1CCC1 | inactive
C[C@H]1CCCCO[C@@H](CN(C)C(=O)Nc2ccc(C(F)(F)F)cc2)[C@@H](C)CN([C@@H](C)CO)C(=O)c2cc(NS(=O)(=O)c3ccc(Cl)cc3)ccc2O1 | inactive
C[C@H](CO)N1C[C@H](C)[C@H](CN(C)Cc2ccc(C(F)(F)F)cc2)OCCCC[C@H](C)Oc2ccc(NS(=O)(=O)c3ccc(Cl)cc3)cc2C1=O | active
C[C@H](CO)N1C[C@H](C)[C@@H](CN(C)Cc2ccc(C(F)(F)F)cc2)Oc2c(NC(=O)Nc3ccccc3)cccc2C1=O | inactive
COc1ccc(NC(=O)N2C[C@H](O)COC[C@H]3O[C@H](CC(=O)NC4Cc5ccccc5C4)CC[C@@H]32)cc1 | inactive
CO[C@@H]1CN(C)C(=O)c2cc(NC(=O)C3CC3)ccc2OC[C@H](C)N(C(=O)Cc2ccccn2)C[C@@H]1C | inactive
C[C@H](CO)N1C[C@H](C)[C@@H](CN(C)C(=O)CN2CCOCC2)Oc2ncc(C#C[C@@H](C)O)cc2C1=O | inactive
COc1ccc(NC(=O)Nc2ccc3c(c2)C(=O)N([C@@H](C)CO)C[C@@H](C)[C@H](CN(C)Cc2ccc(C(=O)O)cc2)OCCCC[C@@H](C)O3)cc1 | inactive
C[C@H](CO)N1C[C@H](C)[C@H](CN(C)C(=O)NC2CCCCC2)Oc2c(NC(=O)Nc3cccc4ccccc34)cccc2C1=O | active
CC(C)NC(=O)Nc1ccc2c(c1)C(=O)N([C@@H](C)CO)C[C@@H](C)[C@H](CN(C)Cc1ccc3c(c1)OCO3)O2 | inactive
COc1ccc(C(=O)O)c(O)c1OC | inactive
C[C@H](CO)N1C[C@H](C)[C@H](CN(C)S(=O)(=O)c2ccc(Cl)cc2)Oc2ccc(NC(=O)Nc3ccc(C(F)(F)F)cc3)cc2C1=O | active
NC(=O)CSc1ncn(-c2ccccc2)n1 | inactive
C[C@H](CO)N1C[C@H](C)[C@@H](CN(C)C(=O)Nc2cccc3ccccc23)OCCCC[C@H](C)Oc2ccc(NC(=O)Nc3ccc(C(F)(F)F)cc3)cc2C1=O | inactive
C[C@H]1CN([C@@H](C)CO)C(=O)Cc2cc(NC(=O)Nc3ccc(C(F)(F)F)cc3)ccc2O[C@H]1CN(C)Cc1ccc(-c2ccccc2)cc1 | active
O=C(C[C@@H]1CC[C@@H]2[C@H](COC[C@@H](O)CN2S(=O)(=O)c2ccc(Cl)cc2)O1)NCC1CCCCC1 | inactive
O=c1[nH]cc(/N=C/c2ccncc2)c(=O)[nH]1 | inactive
C[C@@H]1CCCCO[C@@H](CN(C)Cc2ccc(C(F)(F)F)cc2)[C@@H](C)CN([C@@H](C)CO)C(=O)c2cc(NS(=O)(=O)c3ccc(Cl)cc3)ccc2O1 | inactive
COCC(=O)N(C)C[C@H]1Oc2cc(C#CCN(C)C)ccc2S(=O)(=O)N([C@H](C)CO)C[C@H]1C | inactive
Cc1noc(C)c1NC(=O)Nc1ccc2c(c1)C(=O)N([C@H](C)CO)C[C@H](C)[C@H](CN(C)C(=O)Nc1ccccc1)OCCCC[C@@H](C)O2 | inactive

Source: the antibiotic and cytotoxicity screens of Wong et al. (2023)
